From PubChem BioAssay
Pf Dd2 inh = Plasmodium falciparum Dd2 growth inhibition; P. falciparum Dd2 growth, SYBR Green, 72 h; Potency, µM (titrated, usually from 28.9 µM), usual class: inhibitors; 120,000 tested, 4.3% active; AID 1347417; active means well fitted inhibition curve with a large enough effect; further: nearly all actives have a fitted effect of over 65% in size
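Readout: SYBR Green fluorescence, 485 nm excitation, 535 nm emission, after ~16 h lysis at 37C. Before that, Dd2-infected red cells (2.5% hematocrit) grew 72 h with compound, 29 uM top final concentration.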
A number is an active result; – = inactive; [ ] = another dose, or the depositor's remark. Only a selection was taken, and hits are over-represented in it overall.

SMILES | Pf Dd2 inh
CCc1ccc(CSc2nc(-c3ccc(OC)cc3)nc3c2Cc2c(CO)cnc(C)c2O3)cc1 | –
Cc1cnc(CCNC(=O)COc2ccccc2)n1C1CCC1 | 3.2µM
CS(=O)(=O)c1ccc(-c2cnc([C@@H]3COCCN3Cc3ccccc3O)[nH]2)cc1 | –
Cc1nn2c(c1-c1ccccc1OCc1ccccc1)N(Cc1cccc(O)c1)CCC2 | 2.2µM
O=C(CC1CCOC2(CCN(C(=O)c3ccccc3)CC2)C1)NC1CC1 (stereo not given) | –
COc1cccc(CCC(=O)N2CCCC(CO)(CC3CC3)C2)c1 (stereo not given) | –
COc1ccc(NC(=O)c2sc3nc(-c4ccc(OC)cc4)cc(C(F)(F)F)c3c2N)cc1 | –
CC1CCC(NC(=O)c2cc3c(Cl)nc4ccccc4c3s2)CC1 (stereo not given) | –
COc1cc(C2C(C(=O)Nc3ccccc3)=C(C)Nc3nc(SCc4ccccc4F)nn32)cc(OC)c1OC (stereo not given) | –
COc1ccccc1NC(=O)C1=C(C)Nc2ncnn2C1c1ccccc1C(=O)O (stereo not given) | 1.3µM
COC1C(=O)N(CC2CC2)C12CCN(S(=O)(=O)c1ccc3c(c1)OCCO3)CC2 (stereo not given) | –
Cc1ccc(-c2n[nH]c3c2C(c2ccccc2Cl)N(c2ccc(C(=O)O)cc2)C3=O)cc1 (stereo not given) | –
COc1ccc(OCC(=O)NCC(c2ccc(Cl)cc2)N2CCCCC2)cc1 (stereo not given) | 7.9µM
CC(C)n1cnnc1CC1CCCN(C(=O)c2n[nH]c3ccccc23)C1 (stereo not given) | –
COCCCNc1ncccc1-c1cc(-c2ccccc2)nc2c(C)noc12 | –
CCC(CC)C(=O)N1CCC(Oc2nccnc2N(C)C)C1 (stereo not given) | –
CCc1ccc(NC(=O)C2CCN(S(=O)(=O)c3c(C)noc3/C=C/c3cccs3)CC2)cc1 | 12.6µM
CC(=O)NCCC(=O)N1Cc2ccccc2CC2(CCCN2CC2CCCCC2)C1 (stereo not given) | 8.9µM
Cc1cnn(CC(=O)N2CCCCCCNC(=O)CC2)c1 | –
O=C1COC[C@H]([C@H](O)c2ccc(NS(=O)(=O)c3ccc(F)cc3)cc2)N1 | –
COc1ccc(C(=O)Nc2ccc(-c3noc([C@@H]4CCCN4Cc4ccccc4C)n3)cn2)cc1 | –
COc1ccc(-c2cc(C[C@H]3CNCC[C@H]3CC(=O)NC(C)C)no2)cc1 | –
CC(C)COc1ccc(C(=O)NCC2(N3CCN(C)CC3)CCCCC2)cc1 | 10µM
COc1ccc(C(=O)N2CCN(C(=O)COc3ccccc3)CC2)cc1OC | –
CN(Cc1ccc(C(F)(F)F)cc1)Cc1cccc(C(F)(F)F)c1 | –
SMILES | Pf Dd2 inh
O=C(NC1CCCN(c2cc(-c3ccccc3)[nH]n2)C1)C1CCCC1 (stereo not given) | –
Cc1nc2c(c(-c3ccc(O)cc3)n1)CN(C(=O)c1ccccc1)CC2 | –
CC(=O)NCC(=O)N1Cc2ccccc2CC2(CCCN2CC2CCNCC2)C1 (stereo not given) | –
CCC(CC)NC(=O)CCC1CCN(C(=O)c2ccc(C)cc2)CC1 | –
O=C(c1cc(F)c(F)c(F)c1)N1CCC2(CCCNC2)C1 (stereo not given) | –
CN1CCC(C(=O)N2Cc3ccccc3CC3(CCCCN3Cc3ccncc3)C2)CC1 (stereo not given) | 8.91µM
CCOC(=O)c1ccc(N2C(=O)c3n[nH]c(-c4cccs4)c3C2c2cccc(F)c2)cc1 (stereo not given) | 7.94µM
CCc1ccccc1NC(=O)CN1C=C(C(=O)OC)C(C)=NS1(=O)=O | –
COc1ccc(CCC(=O)Nc2cccc(-c3nnc4n3CCCC4)c2)cc1 | 7.9µM
O=C(c1ccc2ccccc2n1)N1CCN(C(=O)c2nnn3c2COC(c2ccccc2)C3)CC1 (stereo not given) | 6.31µM
CCCN(CC1CCOC1)C(=O)Nc1ccc(C)cc1Cl (stereo not given) | –[5.79 µM]
O=C(Nc1ccc2c(N3CCCCC3)ncnc2c1)c1ccccc1C(F)(F)F | 11µM
CCOc1ccccc1NC(=O)N1CCC(c2noc(COC)n2)C1 (stereo not given) | –
COc1cccc(Nc2cc3[nH]ccc3c(C(=O)NCc3c(C)cc(C)[nH]c3=O)n2)c1 | 11µM
COc1ccc(Cl)cc1NC(=O)Cn1c(N2CCN(c3ccccc3)CC2)nc(C)cc1=O | 7.9µM
Cc1nc(-c2c3n(c(=O)n(CC(=O)Nc4cc(Cl)ccc4C)c2=O)CCCCC3)no1 | –
O=C(c1ccc(Cl)cc1)N1CC2(CCN(Cc3ccc(Cl)cc3)CC2)Cc2ccccc21 | 12.6µM
COCCn1ncc(N2CCCC(CC(=O)Nc3ccc(C)cc3C)C2)cc1=O (stereo not given) | –
O=C(NCc1cccc(Br)c1)C1CCN(c2cnc3nccnc3c2)CC1 | –
COc1ccc(-c2nnc3ccc(NC(C)C)nn23)nc1 | –
COC1C(=O)N(C2CCN(Cc3ccc(F)cc3F)CC2)C12CCOCC2 (stereo not given) | –
Cc1cc(C(=O)N2CCC3(CC2)NCCc2c3[nH]c3ccccc23)n(C)n1 | –
Cc1cnc(-c2ccncc2)n1C1CCCN(C(=O)C2(c3ccccc3)CC2)C1 (stereo not given) | –
CSc1cccc(NC(=O)N[C@H]2CO[C@H]3[C@@H]2OC[C@H]3O)c1 | –
Cc1cc(C)c2[nH]c(CN3CCC(N)C3)cc(=O)c2c1 (stereo not given) | –
SMILES | Pf Dd2 inh
O=C(COCc1cc(-c2ccco2)on1)Nc1cccc(Cl)c1Cl | –
CCC(=O)N1Cc2ccccc2CC2(CCN(CC3CCNC3)C2)C1 (stereo not given) | –
O=C1CC(c2ccccc2)N(C(=O)C2CC2)CCCN(C(=O)c2ccco2)CCN1 (stereo not given) | –
CCC(=O)Nc1ccc2nc(SCCOc3ccccc3)sc2c1 | –
CC(C)(C)c1ccc(CSC2=Nc3ccccc3C3=NC(CC(=O)NCc4cccs4)C(=O)N23)cc1 (stereo not given) | –
Cc1cc(C(F)(F)F)nn1CC(=O)NCCn1c(C)cnc1C1CCC1 | –
O[C@@H]1CCN(Cc2nc(C3(O)CCN(C4CCCC4)CC3)cs2)C1 | –
COc1ccc(NC(=O)c2ccc3c(c2)c(C)c(C)n3Cc2ccc(F)cc2)cc1 | –
COCCNC(=O)[C@@H]1CCC[C@@H](NC(=O)C(C)(C)C)CN(C)C(=O)C1 | –
CC[C@H]1CN(C(=O)c2ccnc(Cl)c2)CC[C@H]1CC(=O)NCc1ccccc1 | –
C[C@@H](NC(=O)c1cccnc1)c1onc(-c2cccnc2)c1C(=O)O | –
COc1cccc(CNC(=O)N2CCCC(Cn3cnc4cccnc43)C2)c1 (stereo not given) | –
CC(=O)N1CCOc2cc(S(=O)(=O)NC(C)c3ccccc3)c(Cl)cc21 (stereo not given) | –
CCCc1noc(-c2cn(C3CCN(C(=O)c4ccc(C)cc4)CC3)nn2)n1 | –
c1ccc2c(Cc3nnc([C@H]4CCN(CC5CC5)C4)o3)c[nH]c2c1 | –
CO[C@@](C(=O)N1CCOC[C@H]1c1ncc(-c2ccccc2)[nH]1)(c1ccccc1)C(F)(F)F | –
O=C(O)[C@@H]1CN(C(=O)CCc2ccc(=O)[nH]n2)C[C@H]1C1CC1 | –
CCOC(=O)c1ccc(N2C(=O)c3n[nH]c(-c4cccs4)c3C2c2ccc(O)c(OC)c2)cc1 (stereo not given) | –
C[C@@]1(O)CCN(C(=O)c2ccc(C(=O)N3CCOCC3)cc2)C[C@@H]1O | –
O=[S+]1([O-])NCC2(CCN(Cc3ccc(F)cc3)CC2)Nc2ccccc21 | 8.9µM
O=C(NC1CCOCC1)c1cccc(S(=O)(=O)N2CCC[C@H]2CO)c1 | –
CN1C(=O)c2cncnc2OCC1CNC(=O)Cc1cccc(Cl)c1 (stereo not given) | –
